Entries with a potency or affinity are not part of this list.
Experiments:
Klebsiella pneumoniae = conditions: Concentration 32 ug.mL-1;; ASSAY_TEST Inhibition of Bacterial Growth; detection method Absorption (OD600); MEDIA CAMHB; plate type 384well; NBS; CORNING #3640; time 18 hr
Candida albicans = conditions: Concentration 32 ug.mL-1; ASSAY_TEST Inhibition of Fungal Growth; detection method Absorption (OD530)
Cryptococcus neoformans = conditions: Concentration 32 ug.mL-1; ASSAY_TEST Inhibition of Fungal Growth; detection method Resazurin; Absorption (OD600-OD570); plate type 384well; NBS; CORNING #3640

| Structure (SMILES) | Inhibition (Klebsiella pneumoniae) | Inhibition (Candida albicans) | Inhibition (Cryptococcus neoformans) |
| --- | --- | --- | --- |
| Cc1ccc(NC(=O)Cn2nc3ccc(SC4CCCCC4)nn3c2=O)c(Cl)c1 | 12.19% | 5.14% | -13.64% |
| Cc1ccc(CNC(=O)Cn2nc3c(Sc4cccc(F)c4)nccn3c2=O)cc1 | -2.32% | 4.04% | -11.39% |
| Cc1ccc(-c2ccc3nn(CC(=O)Nc4ccc(Br)cc4F)c(=O)n3n2)cc1 | 9.08% | 3.52% | -13.83% |
| Cc1ccc(-c2ccc3nn(Cc4cc(F)cc(F)c4)c(=O)n3n2)cc1C | 3.15% | 0.47% | -8.58% |
| Cc1ccc(-c2ccc3nnc(CCC(=O)NCc4ccc(C(F)(F)F)cc4)n3n2)cc1C | 11.76% | 2.25% | -1.58% |
| CC(C)Cn1c(=O)c2ccc(C(=O)NC3CCCCC3)cc2n2c(=O)n(CC#N)nc12 | 10.69% | -0.09% | -19.28% |
| CCOC(=O)C1CCN(c2nc3ccccc3n3c(=O)n(CC(=O)Nc4ccccc4F)nc23)CC1 | 4.78% | 13.18% | -20.01% |
| O=c1c2nnc(SCc3ccc(Cl)cc3)n2ccn1-c1ccc(F)cc1 | 9.2% | 1.38% | -5.79% |
| CCCNC(=O)Cn1nc2nc(Nc3ccc(F)cc3)ccn2c1=O | -2.03% | -0.03% | -13.31% |
| CC(C)c1ccc(N(Cc2ccccc2F)S(=O)(=O)c2cccn3cnnc23)cc1 | 6.21% | -0.83% | -6.6% |
| Cc1cc(C)cc(Nc2nc(C)cc3nn(CC(=O)Nc4ccc(Cl)cc4)c(=O)n23)c1 | 13.53% | 5.41% | -4.1% |
| COc1ccc(NC(=O)Cn2nc3c4cc(-c5ccc(Cl)cc5)nn4ccn3c2=O)c(OC)c1 | 16.21% | 1.15% | -23.56% |
| Cc1ccc2c(c1)N(C(=O)Cn1nc3ccc(Sc4ccccc4)nn3c1=O)CCO2 | 4.6% | -1.78% | -5.73% |
| CC(C)c1nnc2c(=O)n(CC(=O)Nc3cc(Cl)ccc3Cl)c3ccccc3n12 | 7.9% | 3.43% | -8.45% |
| CCOc1ccc(NC(=O)Cn2nc3c4c5c(sc4ncn3c2=O)CCCC5)cc1 | 5.11% | 2.52% | -9.01% |
| COc1ccccc1NC(=O)Cn1nc2c3cc(-c4ccc(C)c(C)c4)nn3ccn2c1=O | 17.54% | -1.16% | -22.56% |
| COc1ccc(NC(=O)c2ccc3nn(CC(=O)Nc4ccc(C(F)(F)F)cc4)c(=O)n3c2)cc1 | -7.6% | 4.22% | -2.75% |
| COc1cc(NC(=O)CSc2nnc3c(=O)n(-c4cccc(OC)c4)ccn23)cc(OC)c1 | 6.06% | 3.75% | -8.68% |
| O=C(Cn1nc2ccc(-c3ccc(Cl)cc3)nn2c1=O)Nc1ccccc1 | 1.21% | 1.7% | -12.99% |
| Cc1ccc(-c2cc3c4nnc(SCC(=O)Nc5ccc(C#N)cc5)n4ccn3n2)cc1 | 4.89% | 0.36% | -27.44% |
| COc1ccc(NC(=O)Cn2nc3c4cc(-c5ccc(C)c(C)c5)nn4ccn3c2=O)cc1Cl | 8.4% | 6.09% | -7.3% |
| Cc1ccc(Cl)cc1NC(=O)CSc1nc2ccccc2n2c(C(C)C)nnc12 | 7.66% | 11.96% | -19.47% |
| COc1ccc(C(=O)CSc2nnc3c(=O)n(-c4ccccc4)ccn23)cc1OC | -1.19% | 25.44% | -8.66% |
| CCC(C)NC(=O)CCn1c(=O)c2ccccc2n2c(=O)n(CC(=O)NCc3cccs3)nc12 (stereo unspecified) | 12.47% | 0.11% | -24.13% |
| COc1ccc(NC(=O)Cn2nc3c(Oc4cccc(OC)c4)nccn3c2=O)cc1 | 3.68% | 3.75% | -7.1% |
| COc1cccc(-c2noc(Cn3nc4ccc(-c5ccc(C)c(C)c5)nn4c3=O)n2)c1OC | 9.19% | -0.69% | -10.63% |
| COc1ccc(N(Cc2ccc(C)cc2)S(=O)(=O)c2ccc3nnc(C)n3c2)cc1 | -1.06% | 4.08% | -1.52% |

— ChEMBL document CHEMBL4513146, “CO-ADD screening of Karazin Kharkiv National University (Ukraine) compounds”
